PubChem BioAssay (NCI)
Several values for one entry are separate records, joined by “and”; a condition that tells them apart may be missing. Identical values can stand only once. This is part of a sample that, as a whole, favours compounds with a hit. Of some 83,000 tested, about 20% had one in any assay.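 Percent growth is the endpoint: 0 to 100 indicates growth inhibition (40 means 60% inhibition), 0 means no net growth, and negative values indicate cell death.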 A number with no mark means an inactive call. Activity calls are given as the source filed them. How the source made its calls: active means growth percent below 10; inactive means the rest.

Experiments:
Assay in all cases: NCI-60 one-dose screen, 48 h (100 = growth as untreated, 0 = no growth, -100 = all killed)
NCI-H23 lung = tested on: NCI-H23 lung
NCI-H226 lung = tested on: NCI-H226 lung
NCI-H322M lung = tested on: NCI-H322M lung
HOP-62 NSCLC = tested on: HOP-62 NSCLC
NCI-H460 lung = tested on: NCI-H460 lung
HOP-92 NSCLC = tested on: HOP-92 NSCLC
NCI-H522 lung = tested on: NCI-H522 lung
A549/ATCC NSCLC = tested on: A549/ATCC NSCLC
786-0 renal = tested on: 786-0 renal
COLO 205 colon = tested on: COLO 205 colon
DU-145 prostate = tested on: DU-145 prostate
K-562 leukemia = tested on: K-562 leukemia
MALME-3M melanoma = tested on: MALME-3M melanoma
MDA-MB-231 breast = tested on: MDA-MB-231 breast
RXF 393 renal = tested on: RXF 393 renal
SF-268 CNS = tested on: SF-268 CNS
SF-539 CNS = tested on: SF-539 CNS
UACC-257 melanoma = tested on: UACC-257 melanoma
M14 melanoma = tested on: M14 melanoma
SF-295 CNS = settings: 10 µM unless noted

CC(=O)OCC1OC([S-])C(OC(C)=O)C(OC(C)=O)C1OC(C)=O.[Au+].c1ccc(CN2[CH-]N(Cc3ccccc3)C(c3ccccc3)=C2c2ccccc2)cc1
growth (NCI-H23 lung; 4.75 µM): 3.45% (active) | growth (NCI-H23 lung; 10 µM): 2.04% (active) | growth (NCI-H226 lung; 4.75 µM): 9.99% (active) | growth (NCI-H226 lung; 10 µM): 92.1% | growth (NCI-H322M lung; 4.75 µM): 20.8% | growth (NCI-H322M lung; 10 µM): 57.5% | growth (HOP-62 NSCLC; 4.75 µM): -12.6% (active) | growth (HOP-62 NSCLC; 10 µM): 45.1% | growth (NCI-H460 lung; 4.75 µM): 1.76% (active) | growth (NCI-H460 lung; 10 µM): 29.2% | growth (HOP-92 NSCLC; 4.75 µM): -24% (active) | growth (HOP-92 NSCLC; 10 µM): -9.45% (active) | growth (NCI-H522 lung; 4.75 µM): -68.7% (active) | growth (NCI-H522 lung; 10 µM): -27.9% (active) | growth (A549/ATCC NSCLC; 4.75 µM): 8.63% (active) | growth (A549/ATCC NSCLC; 10 µM): 59.2% | growth (786-0 renal; 4.75 µM): -33.7% (active) | growth (786-0 renal; 10 µM): -72.1% (active) | growth (COLO 205 colon; 4.75 µM): -75.6% (active) | growth (COLO 205 colon; 10 µM): 13.6% | growth (DU-145 prostate; 4.75 µM): 10.1% | growth (DU-145 prostate; 10 µM): 11.3% | growth (K-562 leukemia; 4.75 µM): -15.1% (active) | growth (K-562 leukemia; 10 µM): -6.23% (active) | growth (MALME-3M melanoma; 4.75 µM): -20.1% (active) | growth (MALME-3M melanoma; 10 µM): -49% (active) | growth (MDA-MB-231 breast; 4.75 µM): -43.6% (active) | growth (MDA-MB-231 breast; 10 µM): -55.7% (active) | growth (RXF 393 renal; 4.75 µM): -65.4% (active) | growth (RXF 393 renal; 10 µM): -75% (active) | growth (SF-268 CNS; 4.75 µM): -6.05% (active) | growth (SF-268 CNS; 10 µM): -36% (active) | growth (SF-539 CNS; 4.75 µM): 14.3% | growth (SF-539 CNS; 10 µM): 41.8% | growth (UACC-257 melanoma; 4.75 µM): -17.4% (active) | growth (UACC-257 melanoma; 10 µM): 20.6% | growth (M14 melanoma; 4.75 µM): 8.95% (active) | growth (M14 melanoma; 10 µM): -12% (active)

N#CC(N)c1ccccc1 (stereo unspecified)
growth (NCI-H23 lung; 10 µM unless noted): 109% | growth (NCI-H226 lung; 10 µM unless noted): 100% | growth (NCI-H322M lung; 10 µM unless noted): 113% | growth (HOP-62 NSCLC; 10 µM unless noted): 114% | growth (NCI-H460 lung; 10 µM unless noted): 102% | growth (HOP-92 NSCLC; 10 µM unless noted): 113% | growth (NCI-H522 lung; 10 µM unless noted): 109% | growth (A549/ATCC NSCLC; 10 µM unless noted): 109% | growth (786-0 renal; 10 µM unless noted): 105% | growth (COLO 205 colon; 10 µM unless noted): 116% | growth (DU-145 prostate; 10 µM unless noted): 106% | growth (K-562 leukemia; 10 µM unless noted): 116% | growth (MALME-3M melanoma; 10 µM unless noted): 98.9% | growth (MDA-MB-231 breast; 10 µM unless noted): 108% | growth (RXF 393 renal; 10 µM unless noted): 112% | growth (SF-268 CNS; 10 µM unless noted): 102% | growth (SF-295 CNS): 102% | growth (SF-539 CNS; 10 µM unless noted): 103% | growth (UACC-257 melanoma; 10 µM unless noted): 101%

CCCCCCCCCCCCCCCCCCn1cc[n+](C)c1
growth (NCI-H23 lung; 10 µM unless noted): -48.9% (active) and -44.3% (active) | growth (NCI-H226 lung; 10 µM unless noted): -54% (active) and -61.7% (active) | growth (NCI-H322M lung; 10 µM unless noted): 5.3% (active) and 6.16% (active) | growth (HOP-62 NSCLC; 10 µM unless noted): -58.6% (active) and -74.1% (active) | growth (NCI-H460 lung; 10 µM unless noted): -62.9% (active) and -51.3% (active) | growth (HOP-92 NSCLC; 10 µM unless noted): -51.3% (active) and -66.2% (active) | growth (NCI-H522 lung; 10 µM unless noted): -74.9% (active) and -74.3% (active) | growth (A549/ATCC NSCLC; 10 µM unless noted): -15.2% (active) and -47.2% (active) | growth (786-0 renal; 10 µM unless noted): -74.9% (active) and -81.7% (active) | growth (COLO 205 colon; 10 µM unless noted): 1.82% (active) and -47.3% (active) | growth (DU-145 prostate; 10 µM unless noted): -54% (active) and -62.3% (active) | growth (K-562 leukemia; 10 µM unless noted): 28.3% and 17.9% | growth (MALME-3M melanoma; 10 µM unless noted): -33.7% (active) and -30.7% (active) | growth (MDA-MB-231 breast; 10 µM unless noted): -66.2% (active) and -80.2% (active) | growth (RXF 393 renal; 10 µM unless noted): -28.3% (active) and -62.1% (active) | growth (SF-268 CNS; 10 µM unless noted): -45.4% (active) and -45.3% (active) | growth (SF-295 CNS): -10.4% (active) and -21.5% (active) | growth (SF-539 CNS; 10 µM unless noted): -85.2% (active) and -82.9% (active) | growth (UACC-257 melanoma; 10 µM unless noted): -38% (active) and -47.9% (active)
